Experiments:
Assay in all cases: log2 ratio of Biotin-Ahx-Ub-VS probe labelling (fragment/DMSO); higher = less target engagement (more negative = stronger competition), active = hit call of the paper (q ≤ 0.05, log2 ratio ≤ -1)
Details in all cases: compound concentration: 200 uM; treatment time: 3 h
USP34 = USP34 (UniProt Q70CQ2)
Method in brief: (§1)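 Global-median-normalised Spectronaut label-free quantities were compared by unpaired t-test, and values are average log2 ratios of fragment over vehicle. Only proteins with ≥2 unique peptides were used. HEK293T lysate (495 µg per sample) was treated in triplicate with fragment at 200 µM or vehicle for 3 h and then with Biotin-Ahx-Ub-VS at 0.5 µM final for 1 h. Labelled DUBs were then NeutrAvidin-enriched, digested with LysC and trypsin, and run by diaPASEF LC-MS/MS.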

USP36 = biological target: T1, USP36 (UniProt Q9P275)
T1 sequence (whole entry): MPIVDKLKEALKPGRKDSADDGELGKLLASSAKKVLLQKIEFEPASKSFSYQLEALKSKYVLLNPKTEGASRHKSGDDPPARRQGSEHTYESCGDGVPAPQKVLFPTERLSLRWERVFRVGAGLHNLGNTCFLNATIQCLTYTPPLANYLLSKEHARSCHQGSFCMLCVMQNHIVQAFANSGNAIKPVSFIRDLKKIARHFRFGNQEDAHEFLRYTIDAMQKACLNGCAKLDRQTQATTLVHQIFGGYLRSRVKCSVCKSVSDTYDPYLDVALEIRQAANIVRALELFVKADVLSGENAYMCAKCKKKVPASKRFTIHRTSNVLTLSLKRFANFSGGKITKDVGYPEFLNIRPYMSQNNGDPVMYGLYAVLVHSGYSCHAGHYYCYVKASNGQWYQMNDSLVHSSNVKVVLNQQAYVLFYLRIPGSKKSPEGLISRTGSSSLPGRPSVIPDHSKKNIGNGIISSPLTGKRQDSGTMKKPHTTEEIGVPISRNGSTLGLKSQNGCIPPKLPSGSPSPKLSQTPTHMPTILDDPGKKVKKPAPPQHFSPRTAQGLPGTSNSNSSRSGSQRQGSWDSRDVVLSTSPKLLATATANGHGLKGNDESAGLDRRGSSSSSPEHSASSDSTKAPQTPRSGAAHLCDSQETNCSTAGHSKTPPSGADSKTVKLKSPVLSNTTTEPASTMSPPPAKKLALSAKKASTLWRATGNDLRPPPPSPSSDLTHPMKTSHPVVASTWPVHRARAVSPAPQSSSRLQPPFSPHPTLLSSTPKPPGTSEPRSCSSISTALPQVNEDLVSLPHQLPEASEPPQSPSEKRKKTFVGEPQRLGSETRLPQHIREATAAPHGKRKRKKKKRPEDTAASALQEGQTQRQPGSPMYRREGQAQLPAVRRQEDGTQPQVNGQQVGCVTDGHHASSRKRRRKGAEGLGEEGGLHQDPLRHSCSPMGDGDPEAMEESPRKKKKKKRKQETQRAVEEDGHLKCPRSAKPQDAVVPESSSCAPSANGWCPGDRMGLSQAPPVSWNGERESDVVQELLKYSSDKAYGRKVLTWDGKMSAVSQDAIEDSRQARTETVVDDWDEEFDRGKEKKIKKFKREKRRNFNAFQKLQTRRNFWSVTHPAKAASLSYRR
Method in brief: as §1

USP38 = biological target: T2, USP38 (UniProt Q8NB14)
T2 sequence (whole entry): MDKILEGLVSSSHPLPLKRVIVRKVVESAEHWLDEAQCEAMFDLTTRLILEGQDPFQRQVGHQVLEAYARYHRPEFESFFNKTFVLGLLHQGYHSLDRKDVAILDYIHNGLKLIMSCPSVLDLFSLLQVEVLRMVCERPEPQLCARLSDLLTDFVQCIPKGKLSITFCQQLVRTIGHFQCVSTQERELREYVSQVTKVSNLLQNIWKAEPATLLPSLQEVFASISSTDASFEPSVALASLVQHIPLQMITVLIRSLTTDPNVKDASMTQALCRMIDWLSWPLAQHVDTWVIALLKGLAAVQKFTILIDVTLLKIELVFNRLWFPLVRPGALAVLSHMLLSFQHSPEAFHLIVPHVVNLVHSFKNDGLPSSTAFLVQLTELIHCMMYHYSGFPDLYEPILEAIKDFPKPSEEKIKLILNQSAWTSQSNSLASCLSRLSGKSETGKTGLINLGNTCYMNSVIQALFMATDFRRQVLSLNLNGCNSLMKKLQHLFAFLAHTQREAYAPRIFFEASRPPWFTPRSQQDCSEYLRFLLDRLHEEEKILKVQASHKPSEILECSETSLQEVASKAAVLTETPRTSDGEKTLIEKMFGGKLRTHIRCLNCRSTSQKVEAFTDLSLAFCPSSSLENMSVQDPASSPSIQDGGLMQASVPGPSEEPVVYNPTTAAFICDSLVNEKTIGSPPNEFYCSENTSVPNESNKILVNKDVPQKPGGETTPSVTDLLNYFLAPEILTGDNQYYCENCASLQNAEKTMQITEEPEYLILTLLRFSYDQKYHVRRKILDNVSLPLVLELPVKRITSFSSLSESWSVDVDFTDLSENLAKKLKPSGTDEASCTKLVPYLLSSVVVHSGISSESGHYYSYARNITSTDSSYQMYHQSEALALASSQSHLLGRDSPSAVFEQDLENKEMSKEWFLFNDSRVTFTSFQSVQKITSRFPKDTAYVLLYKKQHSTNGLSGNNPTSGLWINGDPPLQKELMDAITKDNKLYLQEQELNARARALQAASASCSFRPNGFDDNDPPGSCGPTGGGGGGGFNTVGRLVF
Method in brief: as §1

USP39 = biological target: T3, USP39 (UniProt Q53GS9)
T3 sequence (whole entry): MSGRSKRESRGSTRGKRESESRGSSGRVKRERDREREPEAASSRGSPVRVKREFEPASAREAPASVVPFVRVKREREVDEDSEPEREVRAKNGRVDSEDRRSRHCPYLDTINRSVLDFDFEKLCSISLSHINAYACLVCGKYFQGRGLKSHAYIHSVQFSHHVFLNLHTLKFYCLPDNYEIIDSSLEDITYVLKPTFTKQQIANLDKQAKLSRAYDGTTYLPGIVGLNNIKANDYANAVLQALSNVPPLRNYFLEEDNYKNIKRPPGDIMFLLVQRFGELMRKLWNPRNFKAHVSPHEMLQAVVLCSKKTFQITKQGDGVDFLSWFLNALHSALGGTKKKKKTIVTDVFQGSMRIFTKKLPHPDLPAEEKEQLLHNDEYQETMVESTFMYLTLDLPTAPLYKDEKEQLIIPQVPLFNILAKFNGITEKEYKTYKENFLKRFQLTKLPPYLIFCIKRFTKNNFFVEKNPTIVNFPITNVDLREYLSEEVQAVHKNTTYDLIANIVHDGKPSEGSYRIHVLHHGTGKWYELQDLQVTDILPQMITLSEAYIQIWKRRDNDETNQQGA
Method in brief: as §1

USP4 = biological target: T4, USP4 (UniProt Q13107)
T4 sequence (whole entry): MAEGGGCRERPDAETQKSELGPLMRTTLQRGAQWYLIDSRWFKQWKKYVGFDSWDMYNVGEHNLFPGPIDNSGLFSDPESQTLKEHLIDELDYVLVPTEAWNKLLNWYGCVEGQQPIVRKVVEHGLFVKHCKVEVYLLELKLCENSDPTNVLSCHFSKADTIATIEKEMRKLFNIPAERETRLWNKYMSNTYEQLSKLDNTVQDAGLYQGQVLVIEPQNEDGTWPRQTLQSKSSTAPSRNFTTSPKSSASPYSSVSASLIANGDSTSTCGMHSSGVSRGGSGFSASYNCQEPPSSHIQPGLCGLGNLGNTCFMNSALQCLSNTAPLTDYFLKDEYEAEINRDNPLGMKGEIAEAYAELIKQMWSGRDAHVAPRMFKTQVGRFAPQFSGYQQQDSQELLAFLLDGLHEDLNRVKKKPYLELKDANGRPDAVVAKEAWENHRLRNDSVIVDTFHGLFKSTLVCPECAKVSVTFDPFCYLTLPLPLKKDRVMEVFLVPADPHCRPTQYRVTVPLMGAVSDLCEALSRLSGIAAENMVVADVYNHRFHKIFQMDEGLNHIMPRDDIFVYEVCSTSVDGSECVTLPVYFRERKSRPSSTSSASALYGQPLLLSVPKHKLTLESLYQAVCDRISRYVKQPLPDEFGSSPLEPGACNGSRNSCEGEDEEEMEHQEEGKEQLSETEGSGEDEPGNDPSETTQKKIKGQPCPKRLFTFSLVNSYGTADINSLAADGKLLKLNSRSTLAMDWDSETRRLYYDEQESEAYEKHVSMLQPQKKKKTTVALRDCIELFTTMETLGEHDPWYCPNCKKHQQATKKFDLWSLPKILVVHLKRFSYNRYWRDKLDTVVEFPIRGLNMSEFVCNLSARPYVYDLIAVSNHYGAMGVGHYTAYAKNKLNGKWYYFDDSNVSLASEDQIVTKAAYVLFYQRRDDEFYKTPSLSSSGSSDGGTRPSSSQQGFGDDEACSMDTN
Method in brief: as §1

Measured: log2 ratio of Biotin-Ahx-Ub-VS probe labelling

Sequence of USP34 (Q70CQ2 whole entry, the tested form may be a part): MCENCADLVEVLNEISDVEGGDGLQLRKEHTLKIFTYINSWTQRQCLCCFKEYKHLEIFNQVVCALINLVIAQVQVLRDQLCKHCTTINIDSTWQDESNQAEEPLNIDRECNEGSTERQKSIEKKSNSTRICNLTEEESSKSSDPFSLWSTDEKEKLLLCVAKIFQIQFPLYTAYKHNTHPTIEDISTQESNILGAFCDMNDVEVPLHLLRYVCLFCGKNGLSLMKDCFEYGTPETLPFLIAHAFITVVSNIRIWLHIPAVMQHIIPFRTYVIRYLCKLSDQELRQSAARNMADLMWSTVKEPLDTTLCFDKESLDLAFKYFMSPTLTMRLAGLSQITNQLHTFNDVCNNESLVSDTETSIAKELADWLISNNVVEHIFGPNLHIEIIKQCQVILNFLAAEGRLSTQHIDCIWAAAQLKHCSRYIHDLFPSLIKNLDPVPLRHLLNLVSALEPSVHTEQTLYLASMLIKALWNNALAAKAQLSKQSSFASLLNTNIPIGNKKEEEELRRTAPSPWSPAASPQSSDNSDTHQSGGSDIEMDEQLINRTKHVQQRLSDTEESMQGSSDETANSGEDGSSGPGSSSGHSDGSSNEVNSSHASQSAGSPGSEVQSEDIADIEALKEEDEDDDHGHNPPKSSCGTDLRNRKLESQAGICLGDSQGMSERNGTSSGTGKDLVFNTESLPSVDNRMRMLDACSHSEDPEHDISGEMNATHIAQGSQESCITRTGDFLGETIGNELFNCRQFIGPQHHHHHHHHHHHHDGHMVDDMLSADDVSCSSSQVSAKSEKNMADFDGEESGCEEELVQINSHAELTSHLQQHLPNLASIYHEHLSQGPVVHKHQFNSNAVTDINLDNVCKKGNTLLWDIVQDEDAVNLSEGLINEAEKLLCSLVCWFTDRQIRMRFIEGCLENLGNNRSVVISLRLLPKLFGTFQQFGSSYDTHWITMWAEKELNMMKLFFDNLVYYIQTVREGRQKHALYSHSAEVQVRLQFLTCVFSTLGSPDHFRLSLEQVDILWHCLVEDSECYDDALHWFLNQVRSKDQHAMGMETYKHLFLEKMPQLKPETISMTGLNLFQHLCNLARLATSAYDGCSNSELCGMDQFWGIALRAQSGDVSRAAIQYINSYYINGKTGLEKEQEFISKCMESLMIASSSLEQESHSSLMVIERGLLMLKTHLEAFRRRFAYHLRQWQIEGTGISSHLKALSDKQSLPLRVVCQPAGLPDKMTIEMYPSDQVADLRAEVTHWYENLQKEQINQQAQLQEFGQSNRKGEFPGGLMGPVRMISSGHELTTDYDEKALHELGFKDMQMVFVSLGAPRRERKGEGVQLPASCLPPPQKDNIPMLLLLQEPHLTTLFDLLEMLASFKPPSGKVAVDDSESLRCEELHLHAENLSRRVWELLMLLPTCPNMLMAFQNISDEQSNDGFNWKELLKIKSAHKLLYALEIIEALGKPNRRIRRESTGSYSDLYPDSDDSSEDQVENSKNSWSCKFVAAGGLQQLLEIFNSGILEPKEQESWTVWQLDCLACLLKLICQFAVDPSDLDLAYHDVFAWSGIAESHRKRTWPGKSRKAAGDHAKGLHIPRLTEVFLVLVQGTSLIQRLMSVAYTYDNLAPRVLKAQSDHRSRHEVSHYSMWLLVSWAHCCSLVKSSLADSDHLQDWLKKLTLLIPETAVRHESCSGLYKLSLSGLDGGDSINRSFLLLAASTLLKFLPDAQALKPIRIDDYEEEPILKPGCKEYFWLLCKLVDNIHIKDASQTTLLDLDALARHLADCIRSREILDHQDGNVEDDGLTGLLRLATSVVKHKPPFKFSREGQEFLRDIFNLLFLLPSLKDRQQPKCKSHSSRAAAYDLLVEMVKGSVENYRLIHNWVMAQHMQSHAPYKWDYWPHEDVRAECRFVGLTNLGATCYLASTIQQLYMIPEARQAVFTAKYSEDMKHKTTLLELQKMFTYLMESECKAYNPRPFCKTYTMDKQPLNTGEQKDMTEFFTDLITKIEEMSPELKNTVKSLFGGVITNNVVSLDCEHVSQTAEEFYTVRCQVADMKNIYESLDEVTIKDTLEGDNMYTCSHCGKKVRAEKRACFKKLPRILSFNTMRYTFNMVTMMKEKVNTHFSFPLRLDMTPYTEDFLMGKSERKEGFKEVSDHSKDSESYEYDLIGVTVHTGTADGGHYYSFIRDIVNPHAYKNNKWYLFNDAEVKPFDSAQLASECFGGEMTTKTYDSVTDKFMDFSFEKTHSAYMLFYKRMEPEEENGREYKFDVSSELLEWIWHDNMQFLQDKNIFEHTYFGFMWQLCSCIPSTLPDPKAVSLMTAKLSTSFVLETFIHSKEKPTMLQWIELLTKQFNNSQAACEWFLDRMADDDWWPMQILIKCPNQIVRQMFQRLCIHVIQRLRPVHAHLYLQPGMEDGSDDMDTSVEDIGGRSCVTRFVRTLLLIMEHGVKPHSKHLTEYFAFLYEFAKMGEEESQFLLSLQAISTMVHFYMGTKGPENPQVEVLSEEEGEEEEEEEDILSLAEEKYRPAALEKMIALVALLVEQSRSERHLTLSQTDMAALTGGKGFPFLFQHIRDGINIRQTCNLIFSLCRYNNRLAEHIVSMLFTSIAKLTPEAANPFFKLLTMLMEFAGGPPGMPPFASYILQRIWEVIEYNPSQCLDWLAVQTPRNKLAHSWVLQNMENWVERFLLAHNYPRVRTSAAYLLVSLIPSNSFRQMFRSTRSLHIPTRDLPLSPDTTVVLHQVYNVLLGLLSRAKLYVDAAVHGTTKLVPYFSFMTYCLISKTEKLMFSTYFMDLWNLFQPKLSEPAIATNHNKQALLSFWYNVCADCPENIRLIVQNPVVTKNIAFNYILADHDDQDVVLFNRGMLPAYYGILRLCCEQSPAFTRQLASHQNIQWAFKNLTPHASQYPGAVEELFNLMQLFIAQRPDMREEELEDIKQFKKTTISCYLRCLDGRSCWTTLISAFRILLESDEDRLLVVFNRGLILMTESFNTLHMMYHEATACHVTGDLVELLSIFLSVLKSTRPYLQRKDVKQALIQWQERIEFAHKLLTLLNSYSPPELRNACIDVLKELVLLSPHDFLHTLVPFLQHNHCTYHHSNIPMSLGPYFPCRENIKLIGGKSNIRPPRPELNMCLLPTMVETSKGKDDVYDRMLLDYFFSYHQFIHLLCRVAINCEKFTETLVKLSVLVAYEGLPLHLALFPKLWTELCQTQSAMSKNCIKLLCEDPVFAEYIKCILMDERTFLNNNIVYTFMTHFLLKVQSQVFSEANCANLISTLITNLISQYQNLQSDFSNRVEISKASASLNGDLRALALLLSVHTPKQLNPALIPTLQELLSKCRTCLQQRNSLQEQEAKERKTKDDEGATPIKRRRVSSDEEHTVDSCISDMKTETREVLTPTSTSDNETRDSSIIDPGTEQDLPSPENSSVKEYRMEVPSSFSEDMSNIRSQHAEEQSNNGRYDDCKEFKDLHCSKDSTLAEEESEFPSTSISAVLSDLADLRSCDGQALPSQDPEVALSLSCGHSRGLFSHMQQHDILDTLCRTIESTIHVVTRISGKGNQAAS

CCC1c2ccsc2CCN1C(=O)CCl (stereo not given)
inactive: USP34 -0.381 | USP36 -0.0771 | USP38 -0.204 | USP39 0.162 | USP4 -0.497
